Data from PubChem BioAssay AID1209 (Sanford-Burnham Center for Chemical Genomics, 2008).
Screen size: about 190,000 compounds; about 810 (0.43%) were called active. The sample as a whole holds a higher share of actives than the screen did. Values without a mark were called inactive. Cut-off read from the data, not from the text of the source: active = inhibition above about 50%; inactive = the rest.

These molecules were tested against Mannose-6-phosphate isomerase (Homo sapiens) (UniProt P34949) (assay: inhibitors of human PMI, primary screen, biochemical, fluorescence intensity, coupled assay (AID 1209;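 note: plate controls were DMSO vehicle for no effect and wells lacking substrate for full effect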)). Settings: purified PMI enzyme, at 20 µM, active compounds read high.
Sequence of Mannose-6-phosphate isomerase (Homo sapiens) (P34949 whole entry, looked up): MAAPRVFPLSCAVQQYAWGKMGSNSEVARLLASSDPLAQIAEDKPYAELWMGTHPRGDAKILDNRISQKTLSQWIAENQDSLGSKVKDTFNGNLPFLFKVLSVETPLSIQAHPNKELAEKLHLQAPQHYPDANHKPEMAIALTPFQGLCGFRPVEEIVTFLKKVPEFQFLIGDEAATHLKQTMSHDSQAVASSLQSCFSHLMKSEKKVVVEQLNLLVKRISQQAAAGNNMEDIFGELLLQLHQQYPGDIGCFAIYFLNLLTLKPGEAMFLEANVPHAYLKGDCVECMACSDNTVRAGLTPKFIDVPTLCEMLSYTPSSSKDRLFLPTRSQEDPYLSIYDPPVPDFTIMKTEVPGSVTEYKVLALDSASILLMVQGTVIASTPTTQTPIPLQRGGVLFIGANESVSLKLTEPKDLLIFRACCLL

How did the inhibition turn out when O=C(CSc1n[nH]c(-c2cccs2)n1)N1CCN(S(=O)(=O)c2ccccc2)CC1 was run?
The inhibition was 8.5%.

O=C(Cc1ccccc1F)OCC(=O)N1CCN(C(=O)c2ccco2)CC1 was tested. Which inhibition did it give?
Its inhibition is -7.8%.

For O=C1c2ccccc2C(=O)N1CC1c2ccccc2CCN1S(=O)(=O)c1cnc[nH]1 (stereo not drawn), which inhibition is on record?
Its inhibition is 7.7%.

How did the inhibition turn out when COc1ccc(NC(=O)CSc2nc3c(c(-c4cccs4)c2C#N)CN(C)CC3)cc1OC was run?
The inhibition was 59.8% (active).

COC(=O)c1ccc2c(c1)C(C)(C)C(/C=C/c1ccc(O)cc1)=[N+]2C was tested. Which inhibition did it give?
Its inhibition is 72% (active).

With CCN1CCc2c(C#N)c(N3CCCCC3)nc(NCc3ccccc3)c2C1 as the molecule, how does the inhibition read?
The inhibition was 30.4%.

For CCOC(=O)Cc1csc(NC(=O)CSc2nnc(-c3ccc(F)cc3)o2)n1, which inhibition is on record?
Its inhibition is -5.5%.

How did the inhibition turn out when C=CCn1c2[n+](c3ccccc3c1=O)CCCCC2 was run?
Its inhibition is 66.2% (active).

For O=c1cnnc(Nc2cccc(C(F)(F)F)c2)[nH]1, which inhibition is on record?
The inhibition was -10.6%.

For COCCCNC(=O)CCC(=O)NNc1nc2ccccc2c2nc(C)nn12, which inhibition is on record?
The inhibition was -1.5%.

For CCOC(=O)c1c(C)nc2ccc(C)cn12, which inhibition is on record?
Its inhibition is -2.7%.

With COc1ccc(C(=O)Nc2c(Cl)cc(Cl)cc2C(=O)NCCN2CCOCC2)cc1 as the molecule, how does the inhibition read?
The inhibition was 2.6%.

For O=C(COc1ccccc1Cl)NC(=S)Nc1ccc(CN2CCOCC2)cc1, which inhibition is on record?
The inhibition was 17.4%.

How did the inhibition turn out when O=C(CSc1nc2cc(S(=O)(=O)N3CCOCC3)ccc2o1)Nc1c(F)cccc1F was run?
The inhibition was 31.9%.

How did the inhibition turn out when Cc1snc(SCC(=O)c2ccc(F)cc2)c1C#N was run?
Its inhibition is -11.6%.

For CCNc1nc(NCC)nc(N/N=C/c2ccc(O)c(O)c2)n1, which inhibition is on record?
Its inhibition is 61.4% (active).

Which inhibition does the source give for Fc1ccccc1NC(=S)Nc1cccc2cnccc12 here?
The inhibition was 33.9%.

How did the inhibition turn out when COc1ccc2cc(/C(C)=N/NC(=O)C3CC3)ccc2c1 was run?
Its inhibition is -1.6%.

How did the inhibition turn out when CSc1nc2sc(-c3ccccc3)cc2c(=O)n1N was run?
Its inhibition is -6.6%.

c1cc2ccc3ccc(CN4CCOCC4)c4ccc(c1)c2c34 was tested. Which inhibition did it give?
The inhibition was -2.6%.

How did the inhibition turn out when COc1ccc(C)cc1NC(=O)c1nnn(CCc2ccccc2)c1N was run?
Its inhibition is 8.1%.

CCN(CC)C(=O)c1cn(C)c(=O)c2cc(OC)c(OC)cc12 was tested. Which inhibition did it give?
Its inhibition is 12.6%.

How did the inhibition turn out when Cc1cc(C)c(S(=O)(=O)/N=C2/C=C(SCC(=O)O)C(=O)c3ccccc32)cc1C was run?
The inhibition was -23.3%.

CCOC(=O)c1c(NC(=O)Cn2cnc([N+](=O)[O-])n2)sc2c1CCCC2 was tested. Which inhibition did it give?
The inhibition was 18.4%.

CC(=O)N1CCc2c(sc(NC(=O)c3ccc([N+](=O)[O-])o3)c2C#N)C1 was tested. Which inhibition did it give?
The inhibition was 59% (active).

How did the inhibition turn out when Nc1nncn1C(=O)CCCN1C(=O)c2ccccc2C1=O was run?
The inhibition was 5.4%.

How did the inhibition turn out when CN1CCN(C(c2cccnc2)c2ccc3cccnc3c2O)CC1 (stereo not drawn) was run?
The inhibition was 39.6%.

CC(C)=C1C2CCC1C1C(=O)N(c3nccs3)C(=O)C21 (stereo not drawn) was tested. Which inhibition did it give?
Its inhibition is -3.3%.

For c1ccc(Nc2cccc(Nc3ccccc3)c2)cc1, which inhibition is on record?
The inhibition was 21%.

O=C(/C=C/c1ccc([N+](=O)[O-])cc1)N(c1ccccn1)C1CCCCC1 was tested. Which inhibition did it give?
The inhibition was -38.1%.

How did the inhibition turn out when CC1(C)C(=O)OC(c2cccn2-c2ccc([N+](=O)[O-])cc2)C(C)(C)C1=O (stereo not drawn) was run?
Its inhibition is 67.5% (active).

For COc1cc(NC(C(=O)Nc2cccc(C(C)=O)c2)c2ccccc2)cc(OC)c1OC (stereo not drawn), which inhibition is on record?
Its inhibition is 16.5%.

How did the inhibition turn out when COc1cc(/C=C2\CC/C(=C\c3cc(OC)c(OC)c(OC)c3)C2=O)cc(OC)c1OC was run?
The inhibition was 4.2%.

How did the inhibition turn out when Cn1c(=O)n(Cc2ccc(F)cc2)c(=O)c2c1nc1n2CCCN1C1CCCCC1 was run?
Its inhibition is 6%.

Which inhibition does the source give for O=C(NC1CCCCC1)c1sc(=S)n2c1[nH]c(=O)c1ccccc12 here?
Its inhibition is 51.2% (active).

Which inhibition does the source give for Cc1c(N2C(=O)/C(=C3/C(=O)N(C)c4ccccc43)SC2=S)c(=O)n(-c2ccccc2)n1C here?
The inhibition was 11.1%.

For CC(C)CCCNc1nc(N2CCOCC2)nc(N2CCOCC2)n1, which inhibition is on record?
Its inhibition is 3.3%.

Which inhibition does the source give for Cc1cc(C)c(S(=O)(=O)Nc2ccc(O)c(Sc3ncn[nH]3)c2)c(C)c1 here?
Its inhibition is 6.8%.

O=C(c1cc(-c2ccco2)on1)N1CCOCC1 was tested. Which inhibition did it give?
The inhibition was 20.8%.

How did the inhibition turn out when O=C(c1ccc(F)cc1)N1CCN2C(=O)c3ccccc3C12c1ccc(Cl)cc1 (stereo not drawn) was run?
Its inhibition is 8.3%.

CCc1ccc(NC(=S)Nn2cnnc2)cc1 was tested. Which inhibition did it give?
Its inhibition is 54.2% (active).

Which inhibition does the source give for O=C(CSc1nnnn1C1CCCC1)Nc1cccc(NC(=O)c2ccco2)c1 here?
Its inhibition is 8.3%.

With COC(=O)c1cc(OC)nc2c1c(=O)n(C)c(=O)n2C as the molecule, how does the inhibition read?
The inhibition was -3.1%.

For CCOC(=O)c1sc(NC(=O)c2cc(-c3ccccc3C)nc3ccccc23)c(C#N)c1C, which inhibition is on record?
Its inhibition is 47.9%.

With COc1ccc(/C=N/NC(=O)c2nn(-c3ccc(C)c(C)c3)c(=O)c3ccccc23)cc1 as the molecule, how does the inhibition read?
The inhibition was 13.2%.

For O=C(/C=C/c1ccc(Br)cc1)NC(=S)NNC(=O)c1ccco1, which inhibition is on record?
Its inhibition is -1.2%.

With O=C(Nc1ncc(Cl)cc1Cl)c1c(F)cccc1Cl as the molecule, how does the inhibition read?
Its inhibition is -15.8%.

How did the inhibition turn out when COc1ccc(OC)c(-c2oc3ccccc3c(=O)c2O)c1 was run?
The inhibition was -5.6%.

With O=S(=O)(Nc1ccc(Cl)cc1)c1ccc(N2CCOCC2)c(NC(=S)NCCN2CCOCC2)c1 as the molecule, how does the inhibition read?
The inhibition was 12.4%.

Which inhibition does the source give for CC(=O)c1cc2cc(O)ccc2o1 here?
The inhibition was 3.2%.

Which inhibition does the source give for COc1ccc(/C=N/NC(=S)Nc2ccccc2[N+](=O)[O-])cc1O here?
The inhibition was 9%.

COc1ccc(NC(=S)Nc2ccc3nc(C)c(C)nc3c2)cc1 was tested. Which inhibition did it give?
The inhibition was 45%.

Which inhibition does the source give for COc1ccc(-c2nc(CSCC(=O)NC3CCCc4ccccc43)c(C)o2)cc1 (stereo not drawn) here?
The inhibition was 7%.

With C/C(=N\NC(N)=S)C1C2C3CC4C5CC(C42)C1C53 (stereo not drawn) as the molecule, how does the inhibition read?
The inhibition was 0.3%.

Which inhibition does the source give for CCOC(=O)CSc1nc(C(C)(C)C)cc(C(F)(F)F)c1C#N here?
Its inhibition is 5.9%.

Which inhibition does the source give for Cc1ccc(C)n1-c1ncn[nH]1 here?
The inhibition was 5.2%.

With CCc1ccc(S(=O)(=O)/N=C2/C=C(Sc3ncn[nH]3)C(=O)c3ccccc32)cc1 as the molecule, how does the inhibition read?
The inhibition was 98.8% (active).

For Cc1ccc(N(C(=O)c2cc3ccccc3oc2=O)C2C=CS(=O)(=O)C2)cc1 (stereo not drawn), which inhibition is on record?
The inhibition was 13.3%.

How did the inhibition turn out when O=C(CSc1ccc2c(c1)OCCO2)Nc1cccc(S(=O)(=O)N2CCCCC2)c1 was run?
Its inhibition is 12.6%.

With COC(=O)C1=C(C(=O)OC)SC(=C2C(=S)C(C)(C)N(C(=O)C3CC3)c3ccccc32)S1 as the molecule, how does the inhibition read?
The inhibition was 71.6% (active).

How did the inhibition turn out when CCC(C)(C(=O)NC1CCCCC1)N(Cc1ccco1)C(=O)CC1NC(=O)NC1=O (stereo not drawn) was run?
Its inhibition is 8.4%.

How did the inhibition turn out when CSc1ccc(/C=C/c2ccc3cccc(O)c3n2)cc1 was run?
The inhibition was -33.5%.

How did the inhibition turn out when O=[N+]([O-])c1ccc(-c2cn(-c3ccccc3)c(=S)[nH]2)cc1 was run?
The inhibition was -1.9%.
